Test results from PubChem BioAssay AID504842 (National Center for Advancing Translational Sciences (NCATS), 2011).
Among all 330,000 compounds or so, about 100 (0.03%) were called active. Not shown: some 1% with an inconclusive outcome. Calls come from the whole dose curve; as a rule, active = well fitted inhibition curve with a large enough effect; inconclusive = small, poorly fitted or top-dose-only effect; inactive = flat fitted curve, though single readings scatter. What follows is part of a selection rich in actives, with near analogues and random picks from the rest.

test system: Chaperonin Mm-Cpn (Methanococcus maripaludis); test: Inhibitors of TCP-1 ring complex (TRiC) of Methanococcus maripaludis (MmCpn): qHTS; conditions: purified Mm-Cpn ATPase, ADP Transcreener TR-FRET; series mostly up to 76.9 µM; activity, negative = inhibition: at the top concentration; note: nearly all actives have a fitted effect of over 80% in size;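 for Potency: enzyme at 25 nM with ATP substrate at 10 µM during the reaction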
Description: The eukaryotic chaperonin TRiC (for TCP-1 ring complex) is an essential and conserved chaperone required for the folding and activation of 10-15% of the proteins encoded by the human genome. […] The TRiC complex consist of two stacked 7-9 membered rings, each containing a central cavity. Substrates are folded within the cavity in an ATP-dependent manner. TRiC is a complex of eight different, essential proteins. As each of the genes encoding the eight subunits is essential for cell viability and no protocol has been developed to over-express this enzyme to high levels. That is why several groups studying the TRiC chaperonin have turned to the archaeal homolog of TRiC, Methanococcus maripaludis (Mm-CPN), and have used this enzyme as a model system for the study of the type II chaperonin family. Small molecule inhibitors of the Mm-CPN enzyme would be extremely useful to study the mechanism of chaperonin activity. Importantly, TRiC and Mm-CPN both require ATP hydrolysis for function. Furthermore, the ATP binding sites are highly conserved among these type II chaperonins. This provides us with an easy, well tested and straightforward assay to identify inhibitors of chaperonin activity. The Mm-CPN assay was developed in 1536-well plate format using the HTRF Transcreener ADP assay kit (Cisbio, Bedford, MA). This assay applied the time resolved fluorescence resonance energy transfer (TR-FRET) principle. ATP in the presence of Mm-CPN is converted to ADP + Pi. An antibody labeled with Eu3+-Cryptate specific and bound to ADP labeled with […] (d2) competes with the unlabeled ADP generated by Mm-CPN. The resulting TR-FRET signal is inversely proportional to the concentration of ADP in the sample. In this assay a reduction in TR-FRET signal is observed with ATP turnover. NIH Chemical Genomics Center [NCGC] NIH Molecular Libraries Probe Centers Network [MLPCN] MLPCN Grant: DA030554-01A1 Assay Submitter (PI): Judith Frydman, Stanford University
Purified Mm-CPN was supplied by the laboratory of Dr. Judith Frydman. Protein samples were stored at -80C as single use aliquots. Protein was thawed in ambient temperature water bath and placed on ice once thawed. Buffer was prepared fresh day of screen. The buffer composition below was used to prepare the working solution of the Mm-CPN protein and ATP substrate. The buffer is comprised of 30 mM TRIS pH 7.4, 100mM KCl, 5mM MgCl2, and 1mM DTT. A final concentration of 25nM Mm-CPN and 10uM ATP per well were used in the screen. Instructions according to the manufacturer were followed for the ADP Transcreener kit. Used 1536 well Greiner white, medium binding (MB), solid bottom plates. Plates were read on the PerkinElmer EnVision plate reader using Excitation = 320 nm and Emission = […], 665 nm. Protocol- 1.Dispense 1.5ul per well of working [Mm-CPN] = 50nM (or 75 ng / well) 2.Spin plate at 1000 rpm for 30 seconds 3.23nl of compound transferred per well 4.Incubate at 37degC for 10 minutes 5.Dispense 1.5ul per well of working [ATP] = 20uM 6.Incubate at 37degC for 30 minutes 7.Dispense 3ul per well of Anti-ADP Cryptate / ADP-d2 mix (prepared as instructed by Cisbio) 8.Incubate at ambient for 30 minutes 9.Read using EnVision
% is set by controls: 0 for no effect and ±100 for the full control effect; potency is the fitted concentration of half-maximal effect.

**Q.** With CCn1c2ccccc2c2cc(NC(=O)Nc3ccc([N+](=O)[O-])cc3C)ccc21 as the compound, how does the “activity, negative = inhibition” value read?
**A.** 1.13% (inactive)

**Q.** With CCn1c(=O)c(=O)n(CC)c2cc(N3CCCCC3)c(NC(=O)c3ccc(Cl)cc3)cc21 as the compound, how does the “activity, negative = inhibition” value read?
**A.** -1.8% (inactive)

**Q.** Which “activity, negative = inhibition” value does the source give for Nc1ccc(Nc2cc(O)c3ncccc3c2)cc1 here?
**A.** -3.06% (inactive)

**Q.** With CCCN1Cc2cccc(C(=O)Nc3ccc(S(=O)(=O)N4CCCCCC4)cc3)c2C1=O as the compound, how does the “activity, negative = inhibition” value read?
**A.** -4.72% (inactive)

**Q.** For Cc1ccc(S(=O)(=O)N2CCCCC2)cc1NC(=O)CCNC(=O)c1ccccc1, which “activity, negative = inhibition” value is on record?
**A.** 0.79% (inactive)

**Q.** Cc1ccc(NC(=O)Cn2cccc2C2=NC(c3ccccc3)CO2)c(C)c1 (centres undefined) was tested. Which “activity, negative = inhibition” value did it give?
**A.** -0.418% (inactive)

**Q.** With COc1ccccc1-c1sc2ccccc2c1-c1ccc(C(C)=O)cc1 as the compound, how does the Potency read?
**A.** 31.6 µM (active)

**Q.** Cc1ccc(S(=O)(=O)N2CCCC2C(=O)OCc2nc3sc(C)c(C)c3c(=O)[nH]2)cc1 (centres undefined) was tested. Which “activity, negative = inhibition” value did it give?
**A.** 1.1% (inactive)

**Q.** How did the Potency turn out when Cc1ccc(-c2nc(-c3cccnc3)sc2CC(=O)Nc2ccc(C)c(Cl)c2)cc1 was run?
**A.** 28.2 µM (active)

**Q.** How did the “activity, negative = inhibition” value turn out when COC(=O)c1ccc(Nc2ncnc3sccc23)cc1 was run?
**A.** -13.1% (inactive)

**Q.** With CC(C)(C)c1cc2cccnc2n1Cc1cccc(F)c1 as the compound, how does the “activity, negative = inhibition” value read?
**A.** 1.5% (inactive)

**Q.** How did the “activity, negative = inhibition” value turn out when Cc1cccc(N(C(=O)Cc2cccs2)C(C(=O)NC2CCCC2)c2ccsc2)c1 (centres undefined) was run?
**A.** -0.0327% (inactive)

**Q.** CC(=O)Nc1ccc(S(=O)(=O)N2CCN(S(=O)(=O)c3cccs3)CC2)cc1 was tested. Which “activity, negative = inhibition” value did it give?
**A.** 0.0491% (inactive)

**Q.** Which “activity, negative = inhibition” value does the source give for CC(=O)NC(c1cccs1)c1cc(Br)c2cccnc2c1O (centres undefined) here?
**A.** -1.32% (inactive)

**Q.** For Cn1c2ccc(F)cc2c2nnc(NN)nc21, which “activity, negative = inhibition” value is on record?
**A.** -3.17% (inactive)

**Q.** How did the “activity, negative = inhibition” value turn out when O=C(CSc1ncnc2c1cnn2CCc1ccccc1)Nc1ccc(F)cc1 was run?
**A.** -0.16% (inactive)

**Q.** Which “activity, negative = inhibition” value does the source give for O=C(CN1CCN(C(=O)c2ccco2)CC1)Nc1ccc(Cl)c(C(F)(F)F)c1 here?
**A.** -2.16% (inactive)

**Q.** With CC(C)N(C(=O)Cn1cc(SCC(=O)N2CCCC2)c2ccccc21)C(C)C as the compound, how does the “activity, negative = inhibition” value read?
**A.** 0.718% (inactive)

**Q.** For CCOc1ccc(NC(=O)CCCCCN2C(=O)[C@@H]3Cc4ccccc4CN3C2=O)cc1, which “activity, negative = inhibition” value is on record?
**A.** 1.25% (inactive)

**Q.** With COc1cccc(N2CC(C(=O)NCc3n[nH]c(=O)c4ccccc34)CC2=O)c1 (centres undefined) as the compound, how does the “activity, negative = inhibition” value read?
**A.** 2.26% (inactive)

**Q.** With C=C(C)c1cccc(C(C)(C)NC(=O)NC2CCCC2)c1 as the compound, how does the “activity, negative = inhibition” value read?
**A.** 3.61% (inactive)

**Q.** O=S1(=O)CCC(NC(=S)SCc2ccccc2Br)C1 (centres undefined) was tested. Which “activity, negative = inhibition” value did it give?
**A.** 0.837% (inactive)

**Q.** Which “activity, negative = inhibition” value does the source give for CC(=O)NC(NC(=S)Nc1c(C)n(C)n(-c2ccccc2)c1=O)C(Cl)(Cl)Cl (centres undefined) here?
**A.** 0.437% (inactive)

**Q.** For Cc1ccccc1N1CCN(CCCN2C(=O)C3CCCCN3C2=O)CC1 (centres undefined), which “activity, negative = inhibition” value is on record?
**A.** -0.311% (inactive)

**Q.** NC(=O)N1CCCC1C(=O)Nc1ccc(Cl)c(Cl)c1 (centres undefined) was tested. Which “activity, negative = inhibition” value did it give?
**A.** -1% (inactive)

**Q.** With Cn1c2c(c(=O)n(C)c1=O)C(c1cccc(F)c1)C(C#N)=C(N)O2 (centres undefined) as the compound, how does the “activity, negative = inhibition” value read?
**A.** -1.49% (inactive)

**Q.** For CC(OC(=O)Cc1ccc(F)cc1)C(=O)N1CCc2ccccc21 (centres undefined), which “activity, negative = inhibition” value is on record?
**A.** -0.947% (inactive)

**Q.** With C=CCC(NCCCO)c1cccc(OC)c1OC (centres undefined) as the compound, how does the “activity, negative = inhibition” value read?
**A.** -2.38% (inactive)

**Q.** CC(C)CN(C(=O)c1ccc2c(c1)OCO2)C1CCS(=O)(=O)C1 (centres undefined) was tested. Which “activity, negative = inhibition” value did it give?
**A.** 0.881% (inactive)

**Q.** COCCn1c(SCC(=O)N2CCCCCC2)nc2c(c1=O)SCC2 was tested. Which “activity, negative = inhibition” value did it give?
**A.** -22% (inactive)

**Q.** How did the “activity, negative = inhibition” value turn out when Cc1ccc(C(=O)OCC(=O)Nc2ccc(Cl)cn2)cc1S(=O)(=O)N1CCOCC1 was run?
**A.** 1.87% (inactive)

**Q.** For O=C(CCNS(=O)(=O)c1ccccc1)NCCCc1ccccc1, which “activity, negative = inhibition” value is on record?
**A.** -1.66% (inactive)

**Q.** With Cc1ccc2[nH]c(=O)c(CN(C)S(=O)(=O)c3cccc4nonc34)cc2c1 as the compound, how does the “activity, negative = inhibition” value read?
**A.** -2.84% (inactive)

**Q.** Which “activity, negative = inhibition” value does the source give for CC1(C)O[C@@H]2CC3C4C[C@H](F)C5=CC(=O)C=CC5(C)C4C(O)CC3(C)[C@]2(C(=O)CO)O1 (some centres undefined) here?
**A.** 1.04% (inactive)

**Q.** CC(=O)Nc1cccc(C(=O)OCN2C(=O)c3ccccc3C2=O)c1 was tested. Which “activity, negative = inhibition” value did it give?
**A.** 1.86% (inactive)

**Q.** O=C(CN1CCN(C2CCS(=O)(=O)C2)CC1)N1N=C(c2ccc(Cl)cc2)CC1c1ccco1 (centres undefined) was tested. Which “activity, negative = inhibition” value did it give?
**A.** -0.933% (inactive)

**Q.** How did the “activity, negative = inhibition” value turn out when CC(=O)c1cn(CCCCCCCCCCn2cc(C(C)=O)c(=O)[nH]c2=O)c(=O)[nH]c1=O was run?
**A.** -3.31% (inactive)

**Q.** How did the “activity, negative = inhibition” value turn out when Cc1ccc(C)c(NC(=O)C(c2ccccc2)N2CCN(CC(=O)NC3CC3)CC2)c1 (centres undefined) was run?
**A.** -0.786% (inactive)

**Q.** With Cc1ccc(CNC(=O)c2ccccc2CCc2ccccc2)cc1 as the compound, how does the “activity, negative = inhibition” value read?
**A.** -0.428% (inactive)

**Q.** How did the “activity, negative = inhibition” value turn out when CC(C#N)(NC(=O)CN1CCN(S(=O)(=O)c2cc(C(F)(F)F)ccc2Cl)CC1)C1CC1 (centres undefined) was run?
**A.** 3.45% (inactive)

**Q.** For Cn1c(=O)c2c(n(Cc3ccccc3)c1=O)NC(=O)C2CC(=O)N1CCc2ccccc2C1 (centres undefined), which “activity, negative = inhibition” value is on record?
**A.** -0.155% (inactive)

**Q.** How did the Potency turn out when Cc1ccc(NS(=O)(=O)c2ccc3c(c2)CC(=O)N3)cc1Cl was run?
**A.** inactive

**Q.** With C=CS(=O)c1sc(Cl)c(N2CCOCC2)c1[N+](=O)[O-] (centres undefined) as the compound, how does the “activity, negative = inhibition” value read?
**A.** -1.91% (inactive)

**Q.** Which activity, negative = inhibition does the source give for Cc1cc2c(c(=O)n1Cc1ccccc1)C1O[C@](CCCCN3C(=O)c4ccccc4C3=O)(Cc3ccccc31)O2 here?
**A.** -15.5% [at 15.4 µM] (inactive)

**Q.** How did the “activity, negative = inhibition” value turn out when Cc1ccc2nc(-c3ccccn3)cc(C(=O)Nc3ccc4c(c3)OCO4)c2c1 was run?
**A.** -7.87% (inactive)

**Q.** Which “activity, negative = inhibition” value does the source give for Nc1ccc(Cl)c(S(=O)(=O)Nc2ccccc2Cl)c1 here?
**A.** 1.09% (inactive)

**Q.** With O=C(c1c(F)cccc1F)N1CCN(c2ncc(Br)cn2)CC1 as the compound, how does the “activity, negative = inhibition” value read?
**A.** 0.0114% (inactive)

**Q.** How did the “activity, negative = inhibition” value turn out when CC(=O)Nc1ccc(Nc2ncnc3c2nnn3Cc2ccccc2Cl)cc1 was run?
**A.** 1.07% (inactive)

**Q.** Which “activity, negative = inhibition” value does the source give for CCN1C(=S)N[C@@H](c2cccc(C(F)(F)F)c2)C(C(=O)OC)=C1C here?
**A.** 3.56% (inactive)
